A selection: hits, their analogues and other compounds. The true share with any hit is near 7.2%.
RE007 growth inh – less growth of the S. pombe RE007 Vpr strain; 360,000 compounds, 0.21% hits; S. pombe RE007 Vpr strain, BacTiter-Glo ATP luminescence, 24 h; AID 651644; Potency, µM (doses to about 92.2 µM), actives largely listed as inhibitors; active means well fitted falling curve with a large enough effect; inconclusive means small, poorly fitted or top-dose-only effect; inactive means no such curve, though single readings can be large or run the other way; further: nearly all actives have a fitted effect of over 50% in size
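Fission yeast RE007 carrying one integrated HIV-1 vpr copy, seeded at OD 0.01 in PMG+AL medium with 23 nL pinned compound. Grown 24 h at 30 degrees; viability read by BacTiter-Glo luminescence after 5 min.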
MARV entry inh – inhibitors of Marburg virus binding or cell entry | Marburg virus pseudotyped entry inhibition, cell reporter | AID 540276 | 300,000 compounds, 1.8% hits | Potency, µM (top dose mostly 37.8 µM), hits mostly inhibitors; calls by dose curve; tested in HEK293 cells
Sm TGR inh – inhibitors of Schistosoma mansoni thioredoxin glutathione reductase. purified TGR, DTNB reduction, TNB absorbance 405 nm. Potency, µM (series often up to 114 µM), most hits filed as inhibitors. 360,000 compounds, 3% hits; further: nearly all actives have a fitted effect of over 60% in size
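Kinetic colorimetric format: TGR-catalysed, NADPH-driven DTNB reduction monitored via TNB absorbance. Enzyme dispensed at 20 nM; compound exposure 15 min at room temperature before reaction start.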
FMDV antiviral – blocks foot and mouth disease virus. Potency, µM (doses to about 57.9 µM), most hits filed as inhibitors. 410,000 compounds, 1.2% hits. AID 1159524. FMDV antiviral cell-based qHTS; calls by dose curve; tested in HEK293T cells; further: read-out not given here; nearly all actives have a fitted effect of over 45% in size
LASV entry inh – blocks Lassa virus binding to or entry into cells. 300,000 compounds, 1.2% hits. Lassa virus pseudotype entry inhibition, cell reporter. Potency, µM (series often up to 37.9 µM), hits mostly inhibitors; calls by dose curve; tested in HEK293 cells; further: nearly all actives have a fitted effect of over 50% in size
HCV inh – blocks hepatitis C virus; Huh7.5.1 HCVcc-Cre infection, luciferase reporter, 44 h; Potency, µM (series often up to 41.8 µM), actives largely listed as inhibitors; 340,000 compounds, 3.4% hits
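Infectious HCV cell culture screen: compound-treated cells (1,000/well, pre-plated 4 h) are infected with HCVcc-Cre at roughly 0.5 moi and grown 44 h. Infection is quantified by luciferase signal after 15 min substrate incubation at room temperature.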
A number is an active result; . = inactive; ? = inconclusive; / = not tested or not shown; ! = not confirmed by another sample; [ ] = remark or other dose. Unless noted, the call rests on the fitted dose curve; in most records, active means well fitted curve in the direction sought with a large enough effect; inconclusive means small, poorly fitted or top-dose-only effect, or another doubt; inactive means no such curve, though single readings can be large; an effect the other way counts as inactive or inconclusive.

SMILES | RE007 growth inh | MARV entry inh | Sm TGR inh | FMDV antiviral | LASV entry inh | HCV inh
Cc1ccc(S(=O)(=O)Nc2ccccc2C(C(=O)OC(C)(C)C)C(=O)OC(C)(C)C)cc1 | . | / | / | . | / | /
CCCCCn1c(-c2ccco2)nc2nc3ccccc3nc21 | . | 11µM | ? | . | . | .
CCOc1cc(C=C(C(=O)OC)C(=O)OC)ccc1OCc1ccc([N+](=O)[O-])cc1 | . | 2.8µM | . | ? | 3.5µM | 7.9µM
O=S(=O)(Nc1ccc2c(c1)nc1n2CCN(Cc2ccccc2)C1)c1ccccc1 | . | . | . | ? | . | 5.6µM
COC(=O)c1sc2nc(C)cc(C)c2c1N | . | ? | . | . | . | .
COc1ccc(C(=O)CSc2ccc(-c3ccco3)nn2)cc1 | . | ? | 32µM | . | . | .
CC(=O)N1CCCc2cc(S(=O)(=O)N(Cc3ccccc3)C(C)C)ccc21 | / | / | . | . | ? | /
O=C(CNC(=O)c1ccc(Cl)cc1)OCc1cc(=O)n2ccsc2n1 | / | / | 35µM | . | . | /
COc1ccc(Cl)cc1NC(=O)CN1c2ccccc2CC1C (configuration not stated) | . | ? | . | . | . | 8.9µM
Cc1ccc(CNC(=S)NC2CCC(C(C)(C)C)CC2)cc1 (configuration not stated) | . | / | . | . | / | ?
Cc1cc2c(cc1C)N(C(=O)CSC1=NCCS1)C(C)(C)c1ssc(=S)c1-2 | . | . | . | ? | . | ?
CCOc1ccc2nc(NC(=O)CSC3=NCCS3)sc2c1 | . | ? | . | . | ? | 8.9µM
Cc1c(C(=O)Nc2ccncc2)sc2nc(-c3ccccc3)cn12 | . | / | . | 20µM | / | 3.5µM
O=C(C[n+]1cc(-c2ccccc2)n2c1CCC2)Nc1nc(-c2ccc(F)cc2)cs1 | . | ? | . | . | . | 0.708µM
CC(C)C1(c2ccsc2)NC(=O)NC1=O (configuration not stated) | . | . | / | . | . | .
Cc1cc(F)ccc1S(=O)(=O)Nc1ccccc1C(=O)Nc1ccccc1-c1nc2ccccc2[nH]1 | . | ? | . | . | 11µM | 7.9µM
COc1cccc(/C=N/NC(=O)c2ccc3nc[nH]c3c2)c1O | . | / | . | . | / | .
O=C1/C(=C\c2cccnc2)CCc2ccccc21 | ? | . | . | . | . | .
N#CCCn1c(=O)c(-c2cccs2)nc2cnc(N3CCOCC3)nc21 | / | / | / | . | / | /
CC(=O)Nc1nn(C)c2nc3cc(C)ccc3cc12 | . | . | . | . | . | ?
COc1cc2oc(=O)c(CC(=O)NCCc3ccccc3)c(C)c2cc1Cl | / | . | . | . | . | /
Clc1ccc(-c2nc3ccncc3[nH]2)cc1 | 40µM | . | . | . | . | .
CCOC(=O)N1CCN(C(=O)c2cc(COc3ccc(F)cc3F)on2)CC1 | . | ? | . | . | . | .
CN(C)c1ccc(C(=S)Nc2ccccc2)cc1 | . | 14.1µM | . | . | ? | .
O=C(C[n+]1cc(-c2ccc(Cl)cc2)n2c1CCC2)Nc1nc(-c2ccc(F)cc2)cs1 | . | . | . | . | / | 10µM
SMILES | RE007 growth inh | MARV entry inh | Sm TGR inh | FMDV antiviral | LASV entry inh | HCV inh
Cc1cc(C)cc(NC(=O)CN2C(=O)CCc3cc(S(=O)(=O)N4CCCCC4)ccc32)c1 | / | / | . | . | . | /
Brc1ccc2[nH]c3c(N4CCc5ccccc5C4)ncnc3c2c1 | . | ? | . | . | . | 3.55µM
COC(=O)c1sc(NC(=O)c2ccc([N+](=O)[O-])o2)c(C#N)c1C | . | . | . | ? | / | 11µM
COC(=O)CC=C[C@@H](C)[C@H](OC)c1ccccc1Br | / | 0.596µM! | / | / | ? | /
CCN(CC)c1ccc(/C=N/NC(=O)c2cccc(S(=O)(=O)Nc3ccccc3OC)c2)c(O)c1 | . | 5.6µM | . | . | 0.32µM | 10µM
CCSc1ncnc2c1sc1nc(-c3ccco3)c3c(c12)CC(C)(C)OC3 | / | . | ? | / | / | /
CC(=O)c1ccc(NC(=S)Nc2ccc3cn[nH]c3c2)cc1 | . | . | 20µM | . | . | .
C[C@H](NC(=O)[C@@H]1CCCN1C(=O)OC(C)(C)C)c1ccccc1 | . | / | / | . | / | /
O=C(CNC(=O)c1ccc2c(c1)OCO2)N/N=C/c1cc(Br)ccc1O | . | 11µM | . | . | ? | ?
COc1ccc(-c2oc3ccccc3c2C#CC(C)(C)O)cc1 | . | / | ? | . | / | 7.9µM
CCCn1nc(NC(=O)c2cccs2)c2cc3ccccc3nc21 | . | ? | . | . | ? | 11µM
Cc1cc(C)c2c(c1)-c1c(ssc1=S)C(C)(C)N2C(=O)CSc1nncn1C | . | 14µM | . | . | ? | 13µM
CCN(CC)c1ccc(/C=N/NC(=O)c2ccc3nc[nH]c3c2)c(O)c1 | . | ? | . | . | ? | 5µM
CSC1=NC2(CCN(C(=O)NC3CCCCC3)CC2)N=C1c1ccc(C)c(C)c1 | / | / | . | . | ? | /
CCC[C@@H](CN[C@@H](CNC)[C@H](C)CC)NCC1CCC(C(C)(C)C)CC1 (some centres not stated) | . | / | . | . | / | 7.9µM
O=C(Nc1cccc(F)c1)N1CC[C@@]2(CCCN(S(=O)(=O)c3ccccc3)C2)C1 | / | / | / | . | / | /
COC(=O)[C@@H]1CCCN1Cc1ccc2c(c1)CN(Cc1nccs1)CCO2 | / | / | / | . | / | /
COc1cc(/C=N/NP(=S)(c2ccccc2)c2ccccc2)ccc1O | . | ? | . | . | ? | .
C=CCN1CC[C@]23c4c5ccc(O)c4O[C@H]2/C(=N/NC(=O)c2ccccc2)CC[C@@]3(O)[C@H]1C5 | .[18.4 µM] | 0.089µM! | / | ? | ? | .
COC(=O)c1ccc(CSc2nc3ccccc3c(=O)n2C)o1 | . | . | 45µM | ? | . | .
Cc1cc(N(CCCl)CCCl)ccc1/C=N/N=C(\N)c1cnccn1 | . | 2.24µM | / | . | ? | ?
COc1ccc(/C=N/NC(=O)c2ccco2)cc1Cn1nc(C)cc1C | . | . | 50µM | . | . | .
O=C(CN1c2ccccc2Sc2ccccc21)NNC(=S)Nc1ccc(Cl)cc1 | . | . | . | . | . | 35µM
O=C(Nc1ccc(F)cc1)c1ccc(-n2cncn2)c([N+](=O)[O-])c1 | . | ? | . | ? | . | .
Cc1ccc(S(=O)(=O)Nc2cc(C(=O)NCCN(C)C)ccc2N2CCCC2)cc1 | . | / | . | . | / | .
COC(=O)C1=C(C)N(CCC(C)O)C(=O)N(C(C)=O)C1c1ccccc1 (configuration not stated) | / | . | / | / | ? | /
CCCCn1nc(NC(=O)CC(C)C)c2cc3cc(OC)ccc3nc21 | . | . | . | . | . | ?
